Read-out in test [1]: Tissue plasminogen activator (tPA), PLAT (gene 5327)
The test can be described thus: BSK_BE3C_tPA: BioMAP Diversity Plus: BE3C Assay for Tissue plasminogen activator (tPA) Biomarker Activity (AID 2283041).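 As to outcome: tPA level quantified by ELISA one day after compound addition.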 The note with it: primary human bronchial epithelial cells; actives raise or lower the signal. The gist of the method:
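Using human lung primary bronchial epithelial cells, tPA was measured by ELISA 24 h after dosing; data fitted relative to DMSO.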

Read-out in test [2]: Interleukin-8 (IL8), CXCL8 (gene 3576)
Nature of the test: BSK_CASM3C_IL8: BioMAP Diversity Plus: CASM3C Assay for Interleukin-8 (IL8) Biomarker Activity (AID 2283042).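 Also: IL-8 protein level quantified by ELISA.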 The note with it: primary human coronary artery smooth muscle cells; actives raise or lower the signal.

Read-out in test [3]: Human Leukocyte Antigen - DR isotype (HLADR), HLA-DRA (gene 3122)
The test can be described thus: BSK_CASM3C_HLADR: BioMAP Diversity Plus: CASM3C Assay for Human Leukocyte Antigen - DR isotype (HLADR) Biomarker Activity (AID 2283043).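 Also: cell-surface HLA-DR protein level quantified by ELISA.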 To be noted: primary human coronary artery smooth muscle cells; actives raise or lower the signal.

Read-out in test [4]: Macrophage colony-stimulating factor (MCSF), CSF1 (gene 1435)
The test can be described thus: BSK_CASM3C_MCSF: BioMAP Diversity Plus: CASM3C Assay for Macrophage colony-stimulating factor (MCSF) Biomarker Activity (AID 2283044).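 Also: M-CSF protein amount quantified by ELISA after 24 h exposure.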 The note with it: primary human coronary artery smooth muscle cells; actives raise or lower the signal.

Read-out in test [5]: Low-density lipoprotein receptor (LDLR), LDLR (gene 3949)
The test can be described thus: BSK_CASM3C_LDLR: BioMAP Diversity Plus: CASM3C Assay for Low-density lipoprotein receptor (LDLR) Biomarker Activity (AID 2283045).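 Also: LDLR protein level on the cell surface quantified by ELISA.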 To be noted: primary human coronary artery smooth muscle cells; actives raise or lower the signal.

Read-out in test [6]: Monocyte Chemoattractant Protein-1 (MCP1), CCL2 (gene 6347)
Nature of the test: BSK_CASM3C_MCP1: BioMAP Diversity Plus: CASM3C Assay for Monocyte Chemoattractant Protein-1 (MCP1) Biomarker Activity (AID 2283046).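 Also: MCP-1 level quantified by ELISA 24 h after dosing.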 To be noted: primary human coronary artery smooth muscle cells; actives raise or lower the signal.

A short description of test [7]: BSK_CASM3C_Proliferation: Cell Proliferation Assessment in the BioMAP Diversity Plus: CASM3C Assay (AID 2283047).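 Also: sulforhodamine B total protein stain as relative cell number at 560 nm; sub-confluent cells exposed 48 h before staining; fitted both ways against DMSO so gain or loss of cell number.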 To be noted: primary human coronary artery smooth muscle cells.
Read-out in test [8]: Monokine induced gamma interferon (MIG), CXCL9 (gene 4283)
Nature of the test: BSK_CASM3C_MIG: BioMAP Diversity Plus: CASM3C Assay for Monokine induced gamma interferon (MIG) Biomarker Activity (AID 2283048).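 Also: MIG protein level measured by ELISA.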 To be noted: primary human coronary artery smooth muscle cells; actives raise or lower the signal.

Read-out in test [9]: serum amyloid A (SAA), SAA1 (gene 6288)
Nature of the test: BSK_CASM3C_SAA: BioMAP Diversity Plus: CASM3C Assay for serum amyloid A (SAA) Biomarker Activity (AID 2283049).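 Also: SAA protein level quantified by ELISA.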 The note with it: primary human coronary artery smooth muscle cells; actives raise or lower the signal.

Test [10] can be described thus: BSK_CASM3C_SRB: Viability Assessment in the BioMAP Diversity Plus: CASM3C Assay (AID 2283050).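 Also: total protein by SRB staining as cytotoxicity measure in parallel cultures; cells exposed to compound for 24 h.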 To be noted: primary human coronary artery smooth muscle cells.
Read-out in test [11]: Thrombomodulin, THBD (gene 7056)
The test can be described thus: BSK_CASM3C_Thrombomodulin: BioMAP Diversity Plus: CASM3C Assay for Thrombomodulin Biomarker Activity (AID 2283051).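 Also: thrombomodulin protein level measured by ELISA 24 h after dosing.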 The note with it: primary human coronary artery smooth muscle cells; actives raise or lower the signal.

Read-out in test [12]: Tissue Factor, F3 (gene 2152)
Nature of the test: BSK_CASM3C_TissueFactor: BioMAP Diversity Plus: CASM3C Assay for Tissue Factor Biomarker Activity (AID 2283052).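 Also: cell surface tissue factor protein level read by ELISA.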 The note with it: primary human coronary artery smooth muscle cells; actives raise or lower the signal.

Read-out in test [13]: Interferon-gamma inducible Protein 10 (IP10), CXCL10 (gene 3627)
The test can be described thus: BSK_hDFCGF_IP10: BioMAP Diversity Plus: hDFCGF Assay for Interferon-gamma inducible Protein 10 (IP10) Biomarker Activity (AID 2283053). To be noted: primary human foreskin fibroblasts; actives raise or lower the signal. The gist of the method: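 Chemical-treated human skin fibroblasts (primary) were sampled at 24 h for IP-10 by ELISA. Both increases and decreases relative to DMSO were scored.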

Read-out in test [14]: Urokinase-type plasminogen activator receptor (uPAR), PLAUR (gene 5329)
The test can be described thus: BSK_CASM3C_uPAR: BioMAP Diversity Plus: CASM3C Assay for Urokinase-type plasminogen activator receptor (uPAR) Biomarker Activity (AID 2283054).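 Also: cell-surface uPAR protein level quantified by ELISA.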 The note with it: primary human coronary artery smooth muscle cells; actives raise or lower the signal.

Read-out in test [15]: Vascular cell adhesion molecule 1 (VCAM1), VCAM1 (gene 7412)
The test can be described thus: BSK_CASM3C_VCAM1: BioMAP Diversity Plus: CASM3C Assay for Vascular cell adhesion molecule 1 (VCAM1) Biomarker Activity (AID 2283055).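 Also: VCAM-1 protein level quantified by ELISA on the cells.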 To be noted: primary human coronary artery smooth muscle cells; actives raise or lower the signal.

Read-out in test [16]: Collagen III, COL3A1 (gene 1281)
The test can be described thus: BSK_hDFCGF_CollagenIII: BioMAP Diversity Plus: hDFCGF Assay for Collagen III Biomarker Activity (AID 2283056). The note with it: primary human foreskin fibroblasts; actives raise or lower the signal. The gist of the method:
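ELISA read-out of collagen III from human skin fibroblast cultures sampled 24 h post-dosing. Values were derived by bidirectional fitting relative to the DMSO vehicle control.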

Read-out in test [17]: Epidermal growth factor receptor (EGFR), EGFR (gene 1956)
Nature of the test: BSK_hDFCGF_EGFR: BioMAP Diversity Plus: hDFCGF Assay for Epidermal growth factor receptor (EGFR) Biomarker Activity (AID 2283057). To be noted: primary human foreskin fibroblasts; actives raise or lower the signal. The gist of the method:
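Cell-based multiplexed assay in primary human foreskin fibroblasts. EGFR is read by ELISA 24 h after treatment and compared with DMSO controls.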

Read-out in test [18]: Interleukin-8 (IL8), CXCL8 (gene 3576)
The test can be described thus: BSK_hDFCGF_IL8: BioMAP Diversity Plus: hDFCGF Assay for Interleukin-8 (IL8) Biomarker Activity (AID 2283058). The note with it: primary human foreskin fibroblasts; actives raise or lower the signal. In short, it runs like this:
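Cells used are human skin primary fibroblasts. Chemical is added, cultures run 24 h, then IL-8 is quantified by ELISA, and gain or loss versus DMSO control is fitted in both directions.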

The nature of test [19]: BSK_hDFCGF_Proliferation: Cell Proliferation Assessment in the BioMAP Diversity Plus: hDFCGF Assay (AID 2283059).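 Also: curves fitted for both rise and fall of signal versus DMSO baseline.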 The note with it: primary human foreskin fibroblasts. The gist of the method: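 Steps: dose primary human dermal fibroblasts (foreskin); […] fix in 10% TCA; stain with 0.1% SRB; read 560 nm; fit gain or loss of signal against DMSO.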
Read-out in test [20]: Macrophage colony-stimulating factor (MCSF), CSF1 (gene 1435)
The test can be described thus: BSK_hDFCGF_MCSF: BioMAP Diversity Plus: hDFCGF Assay for Macrophage colony-stimulating factor (MCSF) Biomarker Activity (AID 2283060). To be noted: primary human foreskin fibroblasts; actives raise or lower the signal. The gist of the method: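 Primary human foreskin fibroblasts dosed with chemical; 24 h later, M-CSF quantified by ELISA; curves fitted in both directions vs DMSO negative control.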

Where “and” joins values, the source holds several entries; their conditions need not be identical. Identical values can stand only once. Calls of active or inactive are those of the source. The calls were made as follows: active = hit-call score of the fitted dose curve at least 0.9, where 1 is the maximum; inactive = score below 0.9.

In general, AC50 refers to the midpoint of the concentration-response curve, whichever way the signal moves. Take `O=C(Nc1ccc2c(O)c(N=Nc3ccc(N=Nc4ccc(S(=O)(=O)O)cc4)cc3)c(S(=O)(=O)O)cc2c1)c1ccccc1`: the AC50 in test [1] was 5.36 µM (active) and 5.91 µM (active); in test [13], 25.5 µM (active) and 36.2 µM (active). Further, the outcome in test [2], in [3], in test [4], in test [5], in test [6] and in [7] was inactive. Further, the outcome in test [8], in test [9], in test [10], in test [11], in test [12] and in test [14] was inactive. Also, the outcome in test [15], in test [16], in test [17], in test [18] and in test [19] was inactive.

With `O=C1OC[C@H](Cc2cccc(O)c2)[C@H]1Cc1cccc(O)c1`, the result in [1], in [2], in [3], in [4], in [5] and in test [6] was inactive. In addition, the outcome in test [7], in test [8], in test [9], in test [10], in [11] and in test [12] was inactive. The outcome in [13], in test [14], in [15], in [16], in test [17] and in test [18] was inactive. In addition, the result in test [19] and in test [20] was inactive.

`Clc1cc(Cl)c(-c2c(Cl)c(Cl)cc(Cl)c2Cl)cc1Cl`: the outcome in [1], in [2], in [3], in test [4], in test [5] and in [6] was inactive. Moreover, the outcome in test [8], in [9], in test [10], in test [11], in test [12] and in [14] was inactive. The outcome in test [15] and in [17] was inactive. Moreover, the AC50 in test [7] was 0.023 µM (active); in [13] it was 16 µM (active); in test [16], 4.19 µM (active); in [18], 15.8 µM (active); in [19], 3.7 µM (active).

For `O=C1OC2(c3ccccc31)c1ccc(O)c(Br)c1Oc1c2ccc(O)c1Br`, the AC50 in test [1], in test [13] and in [19] was 20 µM (active) each time. Moreover, the result in test [2], in [3], in test [4], in test [5], in test [6] and in [7] was inactive. Besides, the outcome in test [8], in [9], in test [10], in [11], in [12] and in test [14] was inactive. The result in test [15], in [16], in [17] and in test [18] was inactive.

For the molecule `CC1(C)C2=CCCC(C)(C)[C@]23CC[C@H]1C3`, the AC50 was 31.5 µM (active) in test [1]; 20 µM (active) in test [3]; 32.7 µM (active) in test [4]; 34.6 µM (active) in [5]; 31.3 µM (active) in test [6]; 30.7 µM (active) in test [7]. In addition, the AC50 is 20 µM (active) in test [9]; 31.1 µM (active) in test [10]; 30.9 µM (active) in [12]; 34.9 µM (active) in test [13]; 20 µM (active) in test [14]; 30.8 µM (active) in [15]. The AC50 in test [16] was 20 µM (active); in test [19], 8.84 µM (active); in test [20], 30.2 µM (active). For the same molecule, the outcome in test [2], in [8], in test [11], in test [17] and in test [18] was inactive.

The values are drawn from PubChem BioAssay (EPA / NIEHS).
